{"source": "the supplement of paper PMC12282887", "test_in_all_cases": "promoter activity interaction Z-score (Lux/OD deviation from empty-vector control); higher = stronger promoter induction by the compound", "key": {"[1]": {"tested_on": "E. coli BW25113 acrABp lux reporter", "in_short": "(§1)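 Every compound was given at four 1:2 dilutions, in biological duplicates, to E. coli BW25113 carrying low-copy luxCDABE promoter reporters in wild-type or single-gene deletion backgrounds. Growth in 40 µl LB Lennox in 384-well plates at 37°C was followed by OD600 and luminescence readings every 30 min for 12 h, integrated over 0–8 h for wild type and 1–9 h for deletion strains, with wells below 10% of the median growth value excluded. Scores are Z-transformed residuals of growth-normalised luminescence fitted against a control.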"}, "[2]": {"tested_on": "E. coli BW25113 micFp lux reporter", "in_short": "as §1"}, "[3]": {"tested_on": "E. coli BW25113 ompFp lux reporter", "in_short": "as §1"}, "[4]": {"tested_on": "E. coli BW25113 robp lux reporter", "in_short": "as §1"}, "[5]": {"tested_on": "E. coli BW25113 soxSp lux reporter", "in_short": "as §1"}, "[6]": {"tested_on": "E. coli BW25113 tolCp lux reporter", "in_short": "as §1"}, "[7]": {"conditions": "0.13 µg/ml, genetic background: wild type"}, "[8]": {"conditions": "0.13 µg/ml, genetic background: ΔmarA"}, "[9]": {"conditions": "0.13 µg/ml, genetic background: Δrob"}, "[10]": {"conditions": "0.13 µg/ml, genetic background: ΔsoxS"}, "[11]": {"conditions": "0.26 µg/ml, genetic background: wild type"}, "[12]": {"conditions": "0.26 µg/ml, genetic background: ΔmarA"}, "[13]": {"conditions": "0.26 µg/ml, genetic background: Δrob"}, "[14]": {"conditions": "0.26 µg/ml, genetic background: ΔsoxS"}, "[15]": {"conditions": "0.52 µg/ml, genetic background: wild type"}, "[16]": {"conditions": "0.52 µg/ml, genetic background: ΔmarA"}, "[17]": {"conditions": "0.52 µg/ml, genetic background: Δrob"}, "[18]": {"conditions": "0.52 µg/ml, genetic background: ΔsoxS"}}, "note": "± gives the standard deviation of the averaged measurements."}
{"compound": "CNC(C)C1CCC(N)C(OC2C(N)CC(N)C(OC3OCC(C)(O)C(NC)C3O)C2O)O1", "note": "(configuration not stated) [Gentamicin]", "values": [{"measurement": "promoter activity interaction Z-score", "setting": "[1]; [7]", "value": "-0.258 ± 0.098"}, {"measurement": "promoter activity interaction Z-score", "setting": "[1]; [8]", "value": "0.731 ± 0.32"}, {"measurement": "promoter activity interaction Z-score", "setting": "[1]; [9]", "value": "0.126 ± 0.055"}, {"measurement": "promoter activity interaction Z-score", "setting": "[1]; [10]", "value": "0.158 ± 0.14"}, {"measurement": "promoter activity interaction Z-score", "setting": "[1]; [11]", "value": "-0.117 ± 0.18"}, {"measurement": "promoter activity interaction Z-score", "setting": "[1]; [12]", "value": "0.35 ± 0.15"}, {"measurement": "promoter activity interaction Z-score", "setting": "[1]; [13]", "value": "0.483 ± 0.18"}, {"measurement": "promoter activity interaction Z-score", "setting": "[1]; [14]", "value": "0.0843 ± 0.06"}, {"measurement": "promoter activity interaction Z-score", "setting": "[1]; [15]", "value": "0.311 ± 0.023"}, {"measurement": "promoter activity interaction Z-score", "setting": "[1]; [16]", "value": "0.396 ± 0.21"}, {"measurement": "promoter activity interaction Z-score", "setting": "[1]; [17]", "value": "0.801 ± 0.45"}, {"measurement": "promoter activity interaction Z-score", "setting": "[1]; [18]", "value": "0.744 ± 0.39"}, {"measurement": "promoter activity interaction Z-score", "setting": "[2]; [7]", "value": "-0.256 ± 0.0079"}, {"measurement": "promoter activity interaction Z-score", "setting": "[2]; [8]", "value": "-0.00364 ± 0.024"}, {"measurement": "promoter activity interaction Z-score", "setting": "[2]; [9]", "value": "-0.0412 ± 0.1"}, {"measurement": "promoter activity interaction Z-score", "setting": "[2]; [10]", "value": "0.232 ± 0.23"}, {"measurement": "promoter activity interaction Z-score", "setting": "[2]; [11]", "value": "-0.302 ± 0.26"}, {"measurement": "promoter activity interaction Z-score", "setting": "[2]; [12]", "value": "0.035 ± 0.072"}, {"measurement": "promoter activity interaction Z-score", "setting": "[2]; [13]", "value": "0.115 ± 0.15"}, {"measurement": "promoter activity interaction Z-score", "setting": "[2]; [14]", "value": "0.509 ± 0.23"}, {"measurement": "promoter activity interaction Z-score", "setting": "[2]; [15]", "value": "-0.614 ± 0.016"}, {"measurement": "promoter activity interaction Z-score", "setting": "[2]; [16]", "value": "0.0535 ± 0.039"}, {"measurement": "promoter activity interaction Z-score", "setting": "[2]; [17]", "value": "0.114 ± 0.013"}, {"measurement": "promoter activity interaction Z-score", "setting": "[2]; [18]", "value": "0.235 ± 0.36"}, {"measurement": "promoter activity interaction Z-score", "setting": "[3]; [7]", "value": "-0.504 ± 0.27"}, {"measurement": "promoter activity interaction Z-score", "setting": "[3]; [8]", "value": "-0.192 ± 0.27"}, {"measurement": "promoter activity interaction Z-score", "setting": "[3]; [9]", "value": "0.285 ± 0.14"}, {"measurement": "promoter activity interaction Z-score", "setting": "[3]; [10]", "value": "0.28 ± 0.15"}, {"measurement": "promoter activity interaction Z-score", "setting": "[3]; [11]", "value": "-1.09 ± 0.052"}, {"measurement": "promoter activity interaction Z-score", "setting": "[3]; [12]", "value": "-0.0939 ± 0.49"}, {"measurement": "promoter activity interaction Z-score", "setting": "[3]; [13]", "value": "-0.00259 ± 0.23"}, {"measurement": "promoter activity interaction Z-score", "setting": "[3]; [14]", "value": "0.504 ± 0.56"}, {"measurement": "promoter activity interaction Z-score", "setting": "[3]; [15]", "value": -0.826}, {"measurement": "promoter activity interaction Z-score", "setting": "[3]; [16]", "value": "-0.127 ± 0.14"}, {"measurement": "promoter activity interaction Z-score", "setting": "[3]; [17]", "value": -0.414}, {"measurement": "promoter activity interaction Z-score", "setting": "[3]; [18]", "value": "0.191 ± 0.32"}, {"measurement": "promoter activity interaction Z-score", "setting": "[4]; [7]", "value": "-0.805 ± 0.067"}, {"measurement": "promoter activity interaction Z-score", "setting": "[4]; [8]", "value": "-0.513 ± 0.77"}, {"measurement": "promoter activity interaction Z-score", "setting": "[4]; [9]", "value": "0.0663 ± 0.25"}, {"measurement": "promoter activity interaction Z-score", "setting": "[4]; [10]", "value": "-0.014 ± 0.43"}, {"measurement": "promoter activity interaction Z-score", "setting": "[4]; [11]", "value": "-0.862 ± 1.1"}, {"measurement": "promoter activity interaction Z-score", "setting": "[4]; [12]", "value": "0.245 ± 0.6"}, {"measurement": "promoter activity interaction Z-score", "setting": "[4]; [13]", "value": "-0.248 ± 0.75"}, {"measurement": "promoter activity interaction Z-score", "setting": "[4]; [14]", "value": "0.869 ± 0.64"}, {"measurement": "promoter activity interaction Z-score", "setting": "[4]; [15]", "value": "-1.31 ± 0.28"}, {"measurement": "promoter activity interaction Z-score", "setting": "[4]; [16]", "value": "-0.148 ± 0.081"}, {"measurement": "promoter activity interaction Z-score", "setting": "[4]; [17]", "value": "-1.14 ± 0.47"}, {"measurement": "promoter activity interaction Z-score", "setting": "[4]; [18]", "value": "-0.192 ± 0.46"}, {"measurement": "promoter activity interaction Z-score", "setting": "[5]; [7]", "value": "-0.176 ± 0.037"}, {"measurement": "promoter activity interaction Z-score", "setting": "[5]; [8]", "value": "0.0574 ± 0.0087"}, {"measurement": "promoter activity interaction Z-score", "setting": "[5]; [9]", "value": "0.128 ± 0.056"}, {"measurement": "promoter activity interaction Z-score", "setting": "[5]; [10]", "value": "0.247 ± 0.13"}, {"measurement": "promoter activity interaction Z-score", "setting": "[5]; [11]", "value": "-0.318 ± 0.11"}, {"measurement": "promoter activity interaction Z-score", "setting": "[5]; [12]", "value": "-0.0384 ± 0.093"}, {"measurement": "promoter activity interaction Z-score", "setting": "[5]; [13]", "value": "0.0805 ± 0.022"}, {"measurement": "promoter activity interaction Z-score", "setting": "[5]; [14]", "value": "0.308 ± 0.14"}, {"measurement": "promoter activity interaction Z-score", "setting": "[5]; [15]", "value": "-0.16 ± 0.27"}, {"measurement": "promoter activity interaction Z-score", "setting": "[5]; [16]", "value": "-0.404 ± 0.039"}, {"measurement": "promoter activity interaction Z-score", "setting": "[5]; [17]", "value": "-0.462 ± 0.067"}, {"measurement": "promoter activity interaction Z-score", "setting": "[5]; [18]", "value": "0.162 ± 0.49"}, {"measurement": "promoter activity interaction Z-score", "setting": "[6]; [7]", "value": "-0.827 ± 0.069"}, {"measurement": "promoter activity interaction Z-score", "setting": "[6]; [8]", "value": "0.61 ± 0.68"}, {"measurement": "promoter activity interaction Z-score", "setting": "[6]; [9]", "value": "-0.223 ± 0.083"}, {"measurement": "promoter activity interaction Z-score", "setting": "[6]; [10]", "value": "0.974 ± 0.11"}, {"measurement": "promoter activity interaction Z-score", "setting": "[6]; [11]", "value": "-0.519 ± 0.51"}, {"measurement": "promoter activity interaction Z-score", "setting": "[6]; [12]", "value": "0.897 ± 0.19"}, {"measurement": "promoter activity interaction Z-score", "setting": "[6]; [13]", "value": "0.252 ± 0.61"}, {"measurement": "promoter activity interaction Z-score", "setting": "[6]; [14]", "value": "0.0714 ± 0.32"}, {"measurement": "promoter activity interaction Z-score", "setting": "[6]; [15]", "value": "-0.626 ± 0.67"}, {"measurement": "promoter activity interaction Z-score", "setting": "[6]; [16]", "value": "-0.251 ± 0.16"}, {"measurement": "promoter activity interaction Z-score", "setting": "[6]; [17]", "value": "-0.791 ± 0.011"}, {"measurement": "promoter activity interaction Z-score", "setting": "[6]; [18]", "value": "0.133 ± 0.12"}]}
